# Source: PubChem (National Center for Advancing Translational Sciences (NCATS))
# Most compounds without a hit are left out; they make up all but 6.1% or so of the library.
# D1 agonist = activates the human D1 dopamine receptor | hit rate 1% among 360,000 | HEK293 T-REx D1 cells, calcium flux, agonist mode | AID 504660 | activation, % at 2 µM; in the data active = activation above about 30%; also: 0% is about no effect
# Target sequence (P21728 whole entry, looked up): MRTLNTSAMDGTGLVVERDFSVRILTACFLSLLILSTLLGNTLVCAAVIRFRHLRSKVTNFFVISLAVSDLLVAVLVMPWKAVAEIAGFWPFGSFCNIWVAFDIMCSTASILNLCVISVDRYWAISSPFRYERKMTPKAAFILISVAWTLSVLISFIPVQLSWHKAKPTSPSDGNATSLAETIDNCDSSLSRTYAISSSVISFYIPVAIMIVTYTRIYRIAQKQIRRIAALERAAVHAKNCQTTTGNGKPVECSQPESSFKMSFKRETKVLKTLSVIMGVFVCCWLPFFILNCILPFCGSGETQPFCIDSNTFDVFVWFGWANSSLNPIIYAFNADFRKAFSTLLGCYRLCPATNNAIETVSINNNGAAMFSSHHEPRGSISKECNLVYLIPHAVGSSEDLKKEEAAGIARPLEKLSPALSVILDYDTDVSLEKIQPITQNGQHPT
#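 Tetracycline-induced HEK293 TREx D1 cells, force-coupled to calcium signalling, were dye-loaded with a no-wash calcium kit. Compound was pin-added after a 10 s baseline. Fluorescence was read kinetically at 1 cycle/s for 180 s, with calcium rises flagged as agonism.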
# D3 ag = D3 dopamine receptor (human) agonism. D3R DiscoveRx beta-arrestin cells, luminescence, 90 min. max activation, %. hit rate 0.58% among 410,000. AID 652048; in the data active = max activation above about 30%; also: 0% is about no effect
#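 Agonist mode: compounds and dopamine controls were applied to plated cells for 90 min at 37 degrees C after an overnight attachment at 1500 cells/well. Luminescent read-out followed 30 - 60 minutes at room temperature with DiscoveRx detection reagent.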
# ERG-DNA inh = inhibitors of human ERG Ets domain-DNA interaction. P11308. fluorescence polarization, His-ERG Ets domain / labelled DNA. Potency, µM (titrated, usually from 76.9 µM), for inactives: top-dose FP activity, negative = inhibition, most hits filed as inhibitors. hit rate 0.028% among 370,000. AID 624246; active = well fitted inhibition curve with a large enough effect in the polarisation, with a control signal flat; inconclusive = small, poorly fitted or top-dose-only effect, or effect the other way, or a change in a side signal; inactive = no such curve, though single readings can be large or run the other way; the % refers to the polarisation;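 also: polarization taken with two DNA probes labelled with fluorescein and Texas red; potency is read from the fitted curve at half-maximal effect; % of control where 0% means no effect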
#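 His-tagged ERG Ets domain (1 uM in the protein solution; 300mM KCl, 50mM Tris-HCl, 1mM EDTA, 1mM DTT, pH 7.5) received compound, then a probe mix of 5 nM fluorescein-DNA and 100nM Texas-615-DNA. Fluorescence polarization was read for both dyes.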
# DRD3 antagonist = antagonists of human D3 dopamine receptor; D3R cells, DiscoveRx beta-arrestin luminescence, antagonist mode; hits give low values; max response, negative = inhibition, %; hit rate 2.5% among 360,000; AID 652054; in the data active = max response below about -50%; inconclusive = no clear call, values can overlap the other calls; also: % is scaled to controls: 0 for no effect and ±100 for the full control effect
#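 Cells expressing the human receptor were seeded at 1500 cells/well, incubated overnight at 37 degrees C in 5% CO2, then exposed to library compounds with dopamine controls for 90 minutes at 37 degrees C before luminescent detection.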
# D1 antag = human D1 dopamine receptor antagonism. hit rate 3.2% among 360,000. HEK293 TREx D1 cells, calcium flux, dopamine EC80; hits give low values. P21728. activity change, negative = inhibition, % at 10 µM; in the data active = activity change below about -30%; also: % is scaled to controls: 0 for no effect and ±100 for the full control effect
#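 Using tetracycline-induced force-coupled D1 Hek293 cells and a calcium dye, signals were followed for 180 s after compound, then for 180 s after EC80 dopamine, to detect inhibitors.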
# D1 PAM = human D1 dopamine receptor positive modulation. P21728. HEK293 TREx D1 cells, calcium flux, dopamine EC20 potentiation. potentiation, % at 10 µM. hit rate 0.036% among 360,000. AID 504651; in the data active = potentiation above about 30%; also: 0% is about no effect
# * marks the source's active call; other numbers are inactive results; ? = inconclusive; . = not tested or not shown; ! = not active in a repeat.
SMILES,D1 agonist,D3 ag,ERG-DNA inh,DRD3 antagonist,D1 antag,D1 PAM
COc1ccc(Cn2c(O)c(C=Nc3ccc(O)cc3)c3ccccc3c2=O)cc1,9.4,-21.6,7.6%,-77.6*,-1.8,7.0
CCN1C(=O)CS/C1=N\S(=O)(=O)c1ccc(Cl)cc1,4.6,1.7,-2.3%,4.8,13.5,-1.6
O=C(NCC1CCCO1)c1cccc(Oc2ccc([N+](=O)[O-])cc2)c1 (stereo not drawn),11.3,6.6,-0.6%,-4.5,-34.8*,-5.8
O=C(NCCCn1ccnc1)c1cc(-c2ccncc2)nc2ccccc12,2.9,2.0,22.7%,-13.2,5.3,1.1
CCOC(=O)[C@]12CCC=C1N(Cc1ccccc1)C(=O)[C@H](CC(=O)NCc1ccc(C)o1)C2,.,-1.6,.,-11.4,.,.
CCN1CCN(c2ccc(NC(=O)c3ccc(C#N)cc3F)cc2Cl)CC1,10.9,-4.6,-2.1%,8.6,-43.3*,-11.2
CCOc1ccc2nc(N(CCCN(C)C)C(=O)c3ccc(S(=O)(=O)N4CCc5ccccc5C4)cc3)sc2c1,19.2,1.0,-2.5%,-1.0,24.0,-2.7
CNC(=O)OCc1snc(-c2ccccc2)c1COC(=O)NC,.,8.0,.,13.6,.,.
Cc1noc(C)c1CSCC(=O)Nc1nc(-c2ccc(F)c(F)c2)cs1,16.0,27.3,19.4%,51.9,-43.0*,-10.9
COc1cccc(NC(=O)COC(=O)c2c(F)cccc2Cl)c1,4.0,1.0,-6.4%,-61.5*,-7.9,0.6
CC(C)CN1Cc2ccccc2Oc2cc(Br)ccc2S1(=O)=O,.,5.2,-25.6%,-62.1*,.,.
NC(=O)CC(NC(=O)Cc1cccc2ccccc12)c1ccc(NC2CCCCCC2)c([N+](=O)[O-])c1 (stereo not drawn),2.6,-12.2,9.5%,-23.0,6.7,-1.2
CC(C)COC(=O)Nc1nnc(Cc2ccccc2)s1,-0.6,-0.7,-4.3%,2.8,-0.1,-3.6
CC(=O)OCC1OC(OCc2cn(C[C@H]3CC[C@H](Cn4cc(COC5OC(COC(C)=O)C(OC(C)=O)C(OC(C)=O)C5OC(C)=O)nn4)O3)nn2)C(OC(C)=O)C(OC(C)=O)C1OC(C)=O (stereo partly drawn),3.9,2.2,9.6%,-23.1,-3.7,0.2
CN1CCN(c2ccc(NC(=O)N3CCc4ccccc43)cc2)CC1,3.5,-19.6,11.1%,?,3.6,3.1
CCc1ccc(CNC(=O)c2nn(-c3ccc(C)c(C)c3)nc2CO)cc1,7.2,-8.8,-1.4%,.,0.9,-2.2
CCCCCCCN1CCC(=O)N(CCO)CC1,-1.1,-26.1,-8.0%,?,0.8,-1.0
Cc1cccc(C)c1NC(=O)COC(=O)C1C2CC3OC(=O)C1C3C2 (stereo not drawn),0.9,3.2,-2.0%,-5.9,-5.0,-3.2
N=C1C(c2nc3ccccc3[nH]2)=C(O)CN1c1ccc(F)cc1,2.1,-1.6,-15.7%,30.7,-30.1*,-16.8
CSCCC(c1nnnn1C(C)(C)C)N1CCN(C/C=C/c2ccccc2)CC1 (stereo not drawn),.,-10.7,.,-82.1*,.,.
CCS(=O)(=O)C1=NN2C(=N)/C(=C\c3ccc(OC(=O)c4ccco4)c(OC)c3)C(=O)N=C2S1,3.7,1.1,1.5%,8.3,-33.0*,5.2
Cc1ccc(C(=O)COC(=O)CCS(=O)(=O)c2ccccc2)cc1[N+](=O)[O-],1.2,-3.4,-1.2%,-1.4,-3.4,-7.2
COc1ccc(/C=C/C(=O)c2ccc3c(c2)OCCO3)cc1[N+](=O)[O-],-0.8,-1.0,-1.8%,-51.1*,-22.2,-1.7
O=C(NC(=S)Nc1cccc(F)c1)c1cccc([N+](=O)[O-])c1,7.0,-9.2,-8.2%,-51.4*,-13.8,-4.7
Cc1csc(NC(=O)CSc2ccc(-c3ccccn3)nn2)n1,-3.5,4.7,-3.6%,-22.7,-98.5*,0.7
SMILES,D1 agonist,D3 ag,ERG-DNA inh,DRD3 antagonist,D1 antag,D1 PAM
O=C(CN1CCN(Cc2ccc3c(c2)OCO3)CC1)Nc1ccc2c(c1)OCO2,-2.0,-4.7,1.3%,?,4.5,-0.9
CN(C)CCCOc1cccc(Cl)c1,5.0,-10.8,2.8%,?,17.8,-3.6
COc1cc(/C=C2/C(=O)CNC2=O)ccc1O,10.4,-1.7,-9.6%,1.0,-0.7,-1.9
CSC(=Nc1ccccc1)N=C(SCc1ccccc1)N(C)C,.,-13.4,-12.1%,-84.4*,.,.
COc1ccc(C(=O)OCC(=O)NCc2ccccc2)c(OC)c1OC,3.0,-8.7,-15.5%,13.7,5.7,0.4
O=C(c1ccccc1OC(F)F)N1CCN(S(=O)(=O)c2ccc3c(c2)OCCCO3)CC1,2.8,4.0,27.5%,-7.1,-15.0,-3.6
Cc1ccc(NC(=O)COc2ccc(CCO)cc2-n2nc3ccccc3n2)cc1C,4.9,0.2,-4.7%,-3.0,-71.7*,-8.8
CCOc1ccccc1N1CCN(CC(=O)Nc2nc(C)c(C(=O)N(C)C)s2)CC1,0.7,-11.4,-3.0%,-5.9,-0.4,-0.6
CN(c1ccccc1)S(=O)(=O)c1cccc(C(=O)NCC(=O)Nc2ccc(F)c(F)c2F)c1,.,-2.9,-14.4%,-1.4,.,.
CCOc1ccccc1NC(=O)Cn1c(=O)nc(-c2ccccc2F)c2cc(Cl)ccc21,-2.8,0.3,-0.8%,.,-43.0*,1.7
CN1CCN(c2ccccc2NS(=O)(=O)c2ccc3c(c2)CCN3C(=O)C2CCC2)CC1,.,-12.0,-4.4%,-51.8*,.,.
CS(=O)(=O)c1ccc(Cl)c(NC(=O)Cc2c(Cl)cccc2Cl)c1,1.9,-0.6,-2.2%,0.4,-11.1,-0.2
COc1ccc(-c2cnnn2-c2ccc(NC(=O)c3ccccc3OC)cc2)cc1,2.7,-19.7,0.4%,.,11.1,-0.5
COc1ccccc1Nc1ccncc1[N+](=O)[O-],12.0,-0.5,-13.8%,2.6,-48.2*,-4.5
Cc1cc(=O)[nH]c(SCC(=O)N2CC3(C)CC2CC(C)(C)C3)n1 (stereo not drawn),.,2.5,-10.6%,6.9,.,.
COc1ccc(CO[C@@H]2O[C@H](CO)[C@@H](O)[C@H](O)[C@H]2NC(C)=O)cc1OC,2.1,-4.1,-4.3%,-51.6*,4.5,1.1
COc1cccc(N2CC(C)Cn3c2nc2c3c(=O)n(CCN3CCOCC3)c(=O)n2C)c1 (stereo not drawn),3.8,-5.1,8.0%,-64.0*,3.7,-3.7
Cc1ccc(CN(Cc2ccco2)S(=O)(=O)c2ccc(S(=O)(=O)NCC3CCCO3)cc2)cc1 (stereo not drawn),23.4,2.8,4.6%,18.8,-35.6*,-3.5
CCN(CCCNc1ncnc2nc[nH]c12)c1cccc(C)c1,8.1,3.3,7.5%,21.4,-36.1*,-9.5
COc1cc(CNc2ccc3[nH]c(=O)[nH]c3c2)ccc1OCc1ccc(F)cc1Cl,2.2,34.8*!,-1.5%,17.1,-5.0,4.9
